Assay outcomes from PubChem BioAssay.
PPARg SRC3 recr = PPARgamma agonists recruiting SRC-3 coactivator, primary screen, biochemical; AID 731, 2007; biochemical PPARgamma/SRC-3 coactivator recruitment assay; 0.26% of 200,000 active; activation, % at 8 µM; in the data active = activation above about 23%;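 note: 0% = DMSO and 100% = reference agonist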
Target sequence (P37231 whole entry, looked up): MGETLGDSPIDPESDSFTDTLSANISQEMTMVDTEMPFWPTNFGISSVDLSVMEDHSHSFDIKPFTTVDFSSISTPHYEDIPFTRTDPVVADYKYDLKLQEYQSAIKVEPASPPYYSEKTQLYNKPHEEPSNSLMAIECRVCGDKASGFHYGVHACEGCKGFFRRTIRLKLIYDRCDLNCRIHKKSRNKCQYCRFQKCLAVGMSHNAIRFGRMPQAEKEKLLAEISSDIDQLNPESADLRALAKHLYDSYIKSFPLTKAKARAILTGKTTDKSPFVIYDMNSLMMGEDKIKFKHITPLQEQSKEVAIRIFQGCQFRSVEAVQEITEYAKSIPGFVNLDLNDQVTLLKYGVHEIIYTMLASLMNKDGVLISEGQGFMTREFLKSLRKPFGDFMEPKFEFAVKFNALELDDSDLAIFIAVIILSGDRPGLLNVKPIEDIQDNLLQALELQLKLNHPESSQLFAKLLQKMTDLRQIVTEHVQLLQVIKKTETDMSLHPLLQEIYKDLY
SRC3 TRFRET art = TR-FRET detection interference compounds, artefact control for PPARgamma SRC-3 recruitment agonists, biochemical, TR-FRET ratio | TR-FRET artefact counter-screen, PPARgamma/SRC-3 format; stronger effect = higher value | TR-FRET ratio at 8 µM | 0.39% of 99,000 active; in the data active = TR-FRET ratio above about 2000
SRC1 TRFRET art = TR-FRET detection interference compounds, primary screen, artefact control for PPARgamma SRC-1 recruitment agonists, biochemical, TR-FRET emission ratio. TR-FRET detection artefact counter-screen; stronger effect = higher value. TR-FRET ratio at 8 µM. 0.34% of 99,000 active; in the data active = TR-FRET ratio above about 2300
PPARg SRC-1 ag = PPARgamma agonists recruiting SRC-1 coactivator, primary screen, biochemical; activation, % at 8 µM; Peroxisome proliferator-activated receptor gamma (Homo sapiens), P37231; PPARgamma-SRC-1 coactivator recruitment biochemical assay; 0.41% of 200,000 active; in the data active = activation above about 19%;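 note: 0% = DMSO and 100% = reference agonist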
SRC2 TRFRET art = TR-FRET signal artefacts, primary screen, artefact control for PPARgamma SRC-2 agonist project, biochemical. TR-FRET artefact counter-screen; stronger effect = higher value. TR-FRET ratio at 8 µM. 0.4% of 200,000 active; in the data active = TR-FRET ratio above about 2000
PPARg SRC-2 ag = agonists of PPARg-SRC-2 recruitment, primary screen, biochemical, HTS; Peroxisome proliferator-activated receptor gamma (Homo sapiens), P37231; PPARgamma LBD-SRC-2 recruitment; activation, % at 8 µM; 0.34% of 200,000 active;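 note: 0% = vehicle and 100% = reference agonist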
PPARg SRC2 ag = agonists of PPARgamma SRC-2 coactivator recruitment, confirmation, biochemical, HTS; shares compounds with PPARg SRC3 recr; biochemical SRC-2 recruitment by PPARgamma; activation, % at 8 µM; 52% of 790 active; AID 1297, 2008;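 note: 0% = vehicle alone and 100% = reference agonist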
PPARg SRC1 conf = PPARgamma agonists recruiting SRC-1 coactivator, confirmation, biochemical. activation, % at 8 µM. shares compounds with PPARg SRC3 recr. PPARgamma–SRC-1 coactivator recruitment biochemical assay. 43% of 790 active; in the data active = activation above about 20%;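 note: 0% = vehicle wells and 100% = reference agonist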
PPARg SRC3 conf = PPARgamma-driven SRC-3 coactivator recruitment agonists, confirmation, biochemical; shares compounds with PPARg SRC3 recr; biochemical PPARgamma-SRC-3 coactivator recruitment, agonist mode; activation, % at 8 µM; 29% of 790 active; AID 1301, 2008; in the data active = activation above about 24%;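 note: 0% = vehicle wells and 100% = reference agonist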
The depositor's hits bear a star; · = no result given. This is a sample that favours compounds with a hit; in the whole collection about 0.9% have one here. Cut-off read from the data, not from the text of the source, unless noted: active = activation above about 22%; inactive = the rest.

SMILES | PPARg SRC3 recr | SRC3 TRFRET art | SRC1 TRFRET art | PPARg SRC-1 ag | SRC2 TRFRET art | PPARg SRC-2 ag | PPARg SRC2 ag | PPARg SRC1 conf | PPARg SRC3 conf
CC(=O)c1cnc(-c2ccccc2Cl)s1 | 12.5 | 1925 | 2031 | 21.9* | 1855 | 14.7 | 19.6 | 12.5 | 10.0
Brc1ccc(-c2nn3c(-c4ccco4)nnc3s2)o1 | 115.3* | · | · | 75.3* | 3538* | 98.8* | 75.8* | 52.3* | 52.7*
COc1ccc(NC(=O)CSc2ccc3c4c(cccc24)C(=O)c2ccccc2-3)cc1 | 42.8* | · | · | 13.9 | 1589 | -5.5 | · | · | ·
c1ccc(Cc2nnc(Sc3ccccc3)c3ccccc23)cc1 | 113.2* | · | · | 64.7* | 4254* | 117.4* | 77.4* | 52.4* | 53.4*
C=CCNC(=S)NNC(=O)c1ccc(=O)n(Cc2ccc(Cl)cc2Cl)c1 | 30.6* | 1621 | 1846 | 13.8 | 1605 | 1.1 | 7.9 | 10.4 | 18.8
CCOc1ccc(N/C=C/C(=O)c2ccc3ccccc3c2)c([N+](=O)[O-])c1 | -1.2 | · | · | -6.4 | 1478 | -2.6 | · | · | ·
O=C(Nc1nc(-c2ccc(S(=O)(=O)N3CCCC3)cc2)cs1)C1COc2ccccc2O1 (configuration not stated) | 32.5* | · | · | 19.8* | 2533* | 22.2* | 34.1* | 27.2* | 20.0
CCCCCn1c(CN2CCN(C(=O)OCC)CC2)nc2c1c(=O)n(C)c(=O)n2C | 8.0 | · | · | -7.9 | 1465 | 4.6 | · | · | ·
CN(C)c1ccc(NC(=O)Nc2ccc3snnc3c2)cc1 | 36.3* | · | · | 22.7* | 1850 | 20.6 | 4.2 | 1.4 | 2.9
CCOc1ccc(S(=O)(=O)NN=C2CCN(C(C)=O)CC2)cc1 | 2.8 | 1571 | 1926 | 8.1 | 1557 | 10.0 | · | · | ·
C=CCN(c1ccc(C(=O)NCCc2ccccc2)cc1)S(C)(=O)=O | -0.8 | · | · | 0.9 | 1635 | 4.4 | · | · | ·
COc1ccccc1C1C(C(=O)c2cc3ccccc3o2)=C(O)C(=O)N1CCN(C)C (configuration not stated) | 25.0 | · | · | 19.8* | 1988* | 16.9 | 14.1 | 13.0 | 9.2
O=C(CSc1ncnc2c1oc1ccccc12)Nc1cccc(F)c1 | 43.1* | · | · | 25.3* | 1746 | 22.4* | 29.9* | 24.4* | 19.6
COc1ccc(C2CC(c3ccc(Br)cc3)=NN2C(=S)Nc2ccccc2)cc1 (configuration not stated) | 22.2 | 2737* | 2916* | 28.0* | 2406* | 26.5* | 43.5* | 38.7* | 26.0*
CCOC(=O)c1c(NC(=O)CSc2nnc(Cc3ccccc3)o2)sc(C(C)=O)c1C | 43.6* | · | · | 16.2 | 2328* | 36.4* | 20.1 | 13.1 | 14.8
O=C(CSc1nnc(-c2ccc(OC(F)F)cc2)o1)NCc1cccs1 | -9.8 | · | · | 0.1 | 1448 | 6.0 | · | · | ·
COc1ccc2nc(NC(=O)CN(C)S(=O)(=O)c3cccs3)sc2c1 | -7.4 | · | · | -7.8 | 1583 | -4.6 | · | · | ·
CCOC(=O)c1sc2ncnc(NCc3ccco3)c2c1C | 30.0* | · | · | 9.2 | 1926 | 22.8* | 18.7 | 15.9 | 10.1
Cc1ccc(Sc2ccc(NC(=O)c3ccc(S(C)(=O)=O)cc3Cl)cc2)cc1 | 33.1* | · | · | 54.2* | 1563 | -0.6 | 24.2* | 21.2* | 13.9
CC(C)(C)c1ccc(OCC(=O)Nc2ccc3c4c(cccc24)C(=O)NC3=O)cc1 | 32.9* | 1741 | 2184 | 14.4 | 1795 | 13.9 | 13.0 | 13.6 | 10.4
Cc1cccc(-c2nnc(SCC#N)n2-c2cccc(Cl)c2)c1 | -11.1 | · | · | 5.1 | 1440 | -3.8 | · | · | ·
CC(=O)c1cc(NC(=O)c2cccc(C(F)(F)F)c2)c(=O)oc1/C=C/N(C)C | -7.2 | · | · | 5.7 | 1377 | -4.1 | · | · | ·
CCOc1ccccc1-n1c(C)nc2cc(C(=O)O)ccc21 | 5.3 | 1625 | 2322* | 8.1 | 1695 | -3.1 | · | · | ·
Cc1cccc(S(=O)(=O)C(C#N)c2nc3ccccc3nc2N2CCCC2)c1 (configuration not stated) | 14.3 | · | · | 19.0* | 1588 | 11.4 | 7.9 | 11.2 | 6.1
O=C(C1=C(O)C(=O)N(CCCN2CCOCC2)C1c1ccccn1)c1cc2ccccc2o1 (configuration not stated) | 35.4* | · | · | 20.9* | 1804 | 25.2* | 16.6 | 12.2 | 9.0
SMILES | PPARg SRC3 recr | SRC3 TRFRET art | SRC1 TRFRET art | PPARg SRC-1 ag | SRC2 TRFRET art | PPARg SRC-2 ag | PPARg SRC2 ag | PPARg SRC1 conf | PPARg SRC3 conf
CS(=O)(=O)c1ccc(C(=O)Nc2ccc(N3CCCCC3)cc2)c(Cl)c1 | 1.5 | 1280 | 1810 | 11.8 | 1563 | 0.2 | · | · | ·
N#CC1(c2ccccc2)CCCN1C(=O)c1ccc(Br)o1 (configuration not stated) | -3.0 | · | · | -7.0 | 1546 | 5.8 | · | · | ·
Cc1ccc(C2CC(c3ccccc3)=NN2C(=S)Nc2ccccc2)o1 (configuration not stated) | 9.5 | · | · | 11.2 | 1587 | 4.9 | · | · | ·
COc1ccc(N=Cc2sc(O)c3ccccc23)cc1 | 26.3* | · | · | 22.3* | 1635 | 28.1* | 7.8 | 9.0 | 6.5
Cc1cc(=O)c2cc(Cl)ccc2[nH]1 | 6.0 | · | · | 5.5 | 1770 | -2.7 | · | · | ·
CC1(C)Nc2ccc(O)cc2-c2c1ssc2=S | 27.5* | · | · | 13.2 | 1836 | 24.6* | 6.5 | 3.4 | 5.0
S=c1[nH]nc(-c2ccccc2)o1 | 71.2* | · | · | 56.2* | 2863* | 66.9* | 51.7* | 37.2* | 35.2*
CCN(c1ccccc1)S(=O)(=O)c1cc(C(=O)O)ccc1C | 5.0 | · | · | 8.3 | 1579 | 2.1 | · | · | ·
C=CCOC(=O)C1=C(C)Nc2nnnn2C1c1cccs1 (configuration not stated) | 10.0 | · | · | 9.3 | 1397 | -1.4 | · | · | ·
CCN=C1SC(CC(N)=O)C(=O)N1CC (configuration not stated) | 6.9 | 1657 | 1890 | -0.6 | 1721 | 0.5 | · | · | ·
Cc1cc(C)n(CCc2nc(-c3ccco3)cs2)n1 | -3.1 | · | · | -5.5 | 1596 | 6.3 | · | · | ·
